Source: PubChem BioAssay (Broad Institute)
STK33 kin inh = STK33 kinase inhibitors, primary screen, biochemical, luminescence, ADP-Glo, MBP substrate. Serine/threonine-protein kinase 33 (Homo sapiens), Q9BYT3. 27,000 tested, 0.44% active. inhibition, % at 12.5 µM. AID 2322, 2010; in the data active = inhibition above about 20%
Target sequence (Q9BYT3 whole entry, looked up): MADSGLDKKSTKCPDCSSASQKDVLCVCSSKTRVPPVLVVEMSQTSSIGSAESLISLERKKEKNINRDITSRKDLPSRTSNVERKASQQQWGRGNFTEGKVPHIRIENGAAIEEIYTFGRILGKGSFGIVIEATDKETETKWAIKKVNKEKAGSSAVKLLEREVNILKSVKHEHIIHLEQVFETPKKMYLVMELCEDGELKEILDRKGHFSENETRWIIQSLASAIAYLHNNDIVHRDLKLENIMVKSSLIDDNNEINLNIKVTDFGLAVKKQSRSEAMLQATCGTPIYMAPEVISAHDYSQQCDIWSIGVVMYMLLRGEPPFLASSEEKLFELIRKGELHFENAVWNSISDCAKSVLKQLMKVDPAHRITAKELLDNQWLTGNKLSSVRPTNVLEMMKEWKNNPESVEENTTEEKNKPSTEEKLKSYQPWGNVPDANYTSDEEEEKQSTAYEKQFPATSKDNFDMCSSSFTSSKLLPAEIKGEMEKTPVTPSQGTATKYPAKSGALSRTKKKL
NOMO-1 viab = NOMO-1 AML cell viability reduction, primary screen, STK33 inhibitor project, CellTiter-Glo luminescence; AID 2330, 2010; NOMO-1 AML viability, 72 h; inhibition, % (no concentration beside the values); 37,000 tested, 7.5% active; in the data active = inhibition above about 80%
PD-1 reverse act = activators reversing PD-1 mediated T-cell inhibition, primary screen, luminescence, primary human CD4 T cells, PD-L1 beads; 29,000 tested, under 10 active; activation, % (test concentration not listed); CellTiter-Glo 96 h; call rule not given here;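 note: 0% = median vehicle wells and 100% = positive control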
Starred values were filed as active, the others as inactive; . = no result shown. The entries come from a sample that favours hits as a whole.

SMILES	STK33 kin inh	NOMO-1 viab	PD-1 reverse act
Cc1ccc(S(=O)(=O)Nc2cccc3c2O[C@@H](CN(C)Cc2ccc(-c4ccccc4)cc2)[C@@H](C)CN([C@@H](C)CO)C3=O)cc1	.	91*	-1
COC(=O)c1ccc(Cl)c(NC(=O)CN(c2ccccc2Br)S(C)(=O)=O)c1	2	95*	1
COC(=O)/C=C1/NCC(OC(=O)c2ccc(C(C)(C)C)cc2)CNC1=O (stereo not given)	.	51	0
Cc1ccc(F)cc1NC(=O)CSc1nnnn1-c1ccccc1	-2	21	.
Cc1ccc(NC(=O)CSc2nnc(-c3ccc(Cl)cc3Cl)n2-c2ccccc2)cc1	-2	22	0
C[C@@H]1CN([C@H](C)CO)C(=O)c2cccc(NC(=O)C3CCCCC3)c2O[C@H]1CN(C)CC1CCCCC1	.	111*	-5
c1ccc2cc(OCCN3CCOCC3)ccc2c1	.	-7	0
COc1ccc(CN(C)C[C@@H]2Oc3c(NC(=O)Nc4ccc(F)cc4)cccc3C(=O)N([C@@H](C)CO)C[C@@H]2C)cc1	.	31	0
C=C1[C@@H]2CC[C@H]3[C@@]4(C)C(C[C@H](OC(=O)[C@]5(C)O[C@@H]5C)[C@]3(C2)[C@@H]1OC(C)=O)[C@](C)(C(=O)OC)CC[C@H]4OC(C)=O (stereo not given in full)	-4	88*	-1
Cc1cccc(NC(c2ccc([N+](=O)[O-])cc2)c2ccc3ccc(C)nc3c2O)n1 (stereo not given)	1	112*	.
C=C(C(=O)O)C(O)CCC1(C)C2CC3C(C2)C31C (stereo not given)	-3	9	0
CCCCC(=O)N1c2ccccc2C(Nc2ccccc2)CC1C (stereo not given)	.	57	0
CCc1cccc2c(C(C(=O)c3ccccc3)c3c[nH]c4c(CC)cccc34)c[nH]c12	.	111*	-1
COc1ccccc1N(Cc1cc2ccc(C)cc2[nH]c1=O)S(=O)(=O)c1ccccc1	2	108*	1
C[C@@H]1CN([C@H](C)CO)C(=O)Cc2cc(NC(=O)Nc3ccc4c(c3)OCO4)ccc2O[C@H]1CN(C)S(=O)(=O)c1ccccc1	0	-5	1
COc1ccc(C(=O)C(C)Oc2cccc(NC(=O)c3cccc([N+](=O)[O-])c3)c2)cc1 (stereo not given)	0	-9	.
COc1ccccc1CN=c1c([N+](=O)[O-])nn(-c2ccccc2)n1O	0	38	.
Cc1ccc2c(c1)C(c1ccccc1)CC(C)N2S(=O)(=O)c1cccc(Cl)c1 (stereo not given)	.	-14	-1
COc1ccccc1NC(=O)c1cccc(S(=O)(=O)N2CCCC2)c1	.	-8	0
COc1cccc(-c2ccc(C#N)c(SCC(=O)Nc3ccccc3Br)n2)c1	4	-2	.
COc1ccc(NC(=O)Nc2cccc3c2O[C@H](CN(C)Cc2ccc(Cl)c(Cl)c2)[C@@H](C)CN([C@@H](C)CO)C3=O)cc1	.	91*	.
O=c1c(O[C@@H]2O[C@H](CO[C@@H]3O[C@H](CO)[C@@H](O)[C@H](O)[C@H]3O)[C@@H](O)[C@H](O)[C@H]2O)c(-c2ccc(O)cc2)oc2cc(O)cc(O)c12	-1	.	.
COc1ccc(CN(C)C[C@@H]2Oc3c(NC(=O)Nc4ccc(OC)cc4)cccc3C(=O)N([C@@H](C)CO)C[C@H]2C)cc1	.	93*	-7
COc1ccc2c(c1)OCC(Cc1ccc(OC)c(O)c1)C2=O (stereo not given)	0	109*	.
C[C@H]1CN([C@@H](C)CO)C(=O)c2cc(NC(=O)Cc3cn(C)c4ccccc34)ccc2O[C@@H]1CN(C)Cc1ccc2c(c1)OCO2	.	98*	.
SMILES	STK33 kin inh	NOMO-1 viab	PD-1 reverse act
C[C@H]1CN([C@@H](C)CO)C(=O)c2cc(NC(=O)Cc3ccccc3)ccc2O[C@H]1CN(C)Cc1ccc(C(=O)Nc2ccccc2N)cc1	.	108*	-2
COc1ccc(S(=O)(=O)Nc2ccc3c(c2)C(=O)N([C@H](C)CO)C[C@@H](C)[C@H](CN(C)Cc2ccc(Cl)c(Cl)c2)O3)cc1	3	50	1
C[C@@H]1CN([C@H](C)CO)C(=O)c2cc(NC(=O)Nc3ccccc3)ccc2O[C@H]1CN(C)Cc1ccc(C(F)(F)F)cc1	3	99*	-9
COC(=O)c1ccccc1NC(=O)CSc1nnnn1-c1cccc2ccccc12	-2	-1	0
COc1ccc(S(=O)(=O)Nc2ccc3c(c2)CC(=O)N([C@H](C)CO)C[C@@H](C)[C@H](CN(C)Cc2ccc(Cl)c(Cl)c2)O3)cc1	3	112*	0
CO[C@H]1C[C@@H]2CC[C@@H](C)[C@@](O)(O2)C(=O)C(=O)N2CCCC[C@H]2C(=O)O[C@H]([C@H](C)C[C@@H]2CC[C@@H](O)[C@H](OC)C2)CC(=O)[C@H](C)/C=C(\C)[C@@H](O)[C@@H](OC)C(=O)[C@H](C)C[C@H](C)/C=C/C=C/C=C\1C	1	131*	-8
C[C@H]1CN([C@@H](C)CO)C(=O)c2cccc(NC(=O)NC3CCCCC3)c2O[C@H]1CN(C)Cc1ccc(Oc2ccccc2)cc1	.	11	-2
C[C@@H]1CN([C@H](C)CO)C(=O)c2cc(NS(=O)(=O)c3ccc(F)cc3)ccc2O[C@H]1CN(C)Cc1ccc(C(F)(F)F)cc1	-2	81*	-2
Cc1c(C(=O)Nc2sc3c(c2C(=O)NC2CCS(=O)(=O)C2)CCCC3)oc2ccccc12 (stereo not given)	1	-2	2
CCOc1ccc(NC(=O)CC2C(=O)NCCN2C(=O)c2ccccc2)cc1 (stereo not given)	-1	-7	2
CCOC(=O)c1c(NC(=O)c2ccc(C)c(S(=O)(=O)N3CCOCC3)c2)sc(C)c1C	-5	68	-4
CC(Oc1ccccc1)C(=O)O (stereo not given)	.	32	0
CC1=CC(C)(C)N2C(=O)C(=O)c3cc(OC(=O)CN4C(=O)c5ccccc5C4=O)cc1c32	6	115*	-7
COc1ccc(C#Cc2ccc3c(c2)[C@]2(C(=O)N3)[C@H](C(=O)O)[C@H]3C(=O)O[C@H](c4ccccc4)[C@H](c4ccccc4)N3[C@@H]2c2ccc(O)cc2)cc1	18	.	.
O=C(O)CNC(=O)c1ccc(S(=O)(=O)N2CCCC2)cc1	1	-3	3
O=C(NC1CC1)[C@@H]1c2ccccc2C(=O)N(CC23CC4CC(CC(C4)C2)C3)[C@H]1c1ccc(CO)cc1	-3	.	.
Cc1ccc(NC(=S)NC(=O)C23CC4CCC(CC(C4)C2)C3)cc1	.	26	0
Cc1ccc(C(=O)Nc2ccccc2)c(C)n1	2	4	-1
C[C@H]1CN([C@@H](C)CO)C(=O)Cc2cc(NC(=O)Nc3ccccc3)ccc2O[C@@H]1CN(C)CC1CC1	1	-1	0
O=c1c2ccccc2nc(/C=C/c2cc(Br)ccc2O)n1CCCO	1	108*	-7
C[C@H](CO)N1C[C@H](C)[C@H](CN(C)C(=O)Nc2ccc(F)cc2)Oc2ccc(NC(=O)Nc3ccc(C(F)(F)F)cc3)cc2CC1=O	.	45	.
Cc1nnc(SCC(=O)Nc2sc3c(c2C#N)CCC(C(C)(C)C)C3)s1 (stereo not given)	-1	40	0
CC12CCC(CC(=O)c3ccccc3)(CC1)CC2	.	43	-1
CCC1SC2=NCN(c3ccccc3)CN2C1=O (stereo not given)	.	101*	1
C[C@@H]1CC[C@]2(C(=O)O)CC[C@]3(C)C(=CCC4[C@@]5(C)CC[C@@H](O)[C@](C)(C(=O)O)C5CC[C@]43C)C2[C@H]1C (stereo not given in full)	-5	8	0
COc1ccc(NC(=O)CC2NC(=O)NC2=O)cc1 (stereo not given)	1	-4	.
